Counter-ions that a name gives are not always drawn. ± gives the standard deviation of the averaged measurements.
Columns and labels:
[1] = tested on: Saccharomyces cerevisiae BY4741 SeMeCo community; assay: z-score of subpopulation abundance vs DMSO median, subpopulation auxotrophic for M; higher = larger share of this subpopulation than in DMSO controls; settings: 10 µM; 24 h; SM minimal medium; subpopulation (auxotrophy): M
Outline: (§1)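 Automated confocal microscopy of paraformaldehyde-fixed cells was used to follow a Saccharomyces cerevisiae BY4741 community carrying four plasmids, each restoring one auxotrophy and encoding a distinct fluorescent protein. The community was pre-grown overnight to OD600 1.0, diluted to 0.3, and added at 70 µl to 384-well plates acoustically predosed with library drugs (10 µM final) for 24 h of growth in minimal SM medium. Single-auxotroph fluorescent strains set thresholds and autofluorescence correction, and each subpopulation's abundance was scored as a z-score against the vehicle-well median.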

[2] = tested on: Saccharomyces cerevisiae BY4741 SeMeCo community; assay: z-score of subpopulation abundance vs DMSO median, subpopulation auxotrophic for L; higher = larger share of this subpopulation than in DMSO controls; settings: 10 µM; 24 h; SM minimal medium; subpopulation (auxotrophy): L
Outline: as §1

[3] = tested on: Saccharomyces cerevisiae BY4741 SeMeCo community; assay: z-score of subpopulation abundance vs DMSO median, subpopulation auxotrophic for U; higher = larger share of this subpopulation than in DMSO controls; settings: 10 µM; 24 h; SM minimal medium; subpopulation (auxotrophy): U
Outline: as §1

[4] = tested on: Saccharomyces cerevisiae BY4741 SeMeCo community; assay: z-score of subpopulation abundance vs DMSO median, subpopulation auxotrophic for H; higher = larger share of this subpopulation than in DMSO controls; settings: 10 µM; 24 h; SM minimal medium; subpopulation (auxotrophy): H
Outline: as §1

[5] = tested on: Saccharomyces cerevisiae BY4741 SeMeCo community; assay: z-score of subpopulation abundance vs DMSO median, subpopulation auxotrophic for LU; higher = larger share of this subpopulation than in DMSO controls; settings: 10 µM; 24 h; SM minimal medium; subpopulation (auxotrophy): LU
Outline: as §1

[6] = tested on: Saccharomyces cerevisiae BY4741 SeMeCo community; assay: z-score of subpopulation abundance vs DMSO median, subpopulation auxotrophic for LM; higher = larger share of this subpopulation than in DMSO controls; settings: 10 µM; 24 h; SM minimal medium; subpopulation (auxotrophy): LM
Outline: as §1

[7] = tested on: Saccharomyces cerevisiae BY4741 SeMeCo community; assay: z-score of subpopulation abundance vs DMSO median, subpopulation auxotrophic for HM; higher = larger share of this subpopulation than in DMSO controls; settings: 10 µM; 24 h; SM minimal medium; subpopulation (auxotrophy): HM
Outline: as §1

[8] = tested on: Saccharomyces cerevisiae BY4741 SeMeCo community; assay: z-score of subpopulation abundance vs DMSO median, subpopulation auxotrophic for HU; higher = larger share of this subpopulation than in DMSO controls; settings: 10 µM; 24 h; SM minimal medium; subpopulation (auxotrophy): HU
Outline: as §1

[9] = tested on: Saccharomyces cerevisiae BY4741 SeMeCo community; assay: z-score of subpopulation abundance vs DMSO median, subpopulation auxotrophic for UM; higher = larger share of this subpopulation than in DMSO controls; settings: 10 µM; 24 h; SM minimal medium; subpopulation (auxotrophy): UM
Outline: as §1

[10] = tested on: Saccharomyces cerevisiae BY4741 SeMeCo community; assay: z-score of subpopulation abundance vs DMSO median, subpopulation auxotrophic for HL; higher = larger share of this subpopulation than in DMSO controls; settings: 10 µM; 24 h; SM minimal medium; subpopulation (auxotrophy): HL
Outline: as §1

[11] = tested on: Saccharomyces cerevisiae BY4741 SeMeCo community; assay: z-score of subpopulation abundance vs DMSO median, subpopulation auxotrophic for HLU; higher = larger share of this subpopulation than in DMSO controls; settings: 10 µM; 24 h; SM minimal medium; subpopulation (auxotrophy): HLU
Outline: as §1

[12] = tested on: Saccharomyces cerevisiae BY4741 SeMeCo community; assay: z-score of subpopulation abundance vs DMSO median, subpopulation auxotrophic for HLM; higher = larger share of this subpopulation than in DMSO controls; settings: 10 µM; 24 h; SM minimal medium; subpopulation (auxotrophy): HLM
Outline: as §1

[13] = tested on: Saccharomyces cerevisiae BY4741 SeMeCo community; assay: z-score of subpopulation abundance vs DMSO median, subpopulation auxotrophic for HUM; higher = larger share of this subpopulation than in DMSO controls; settings: 10 µM; 24 h; SM minimal medium; subpopulation (auxotrophy): HUM
Outline: as §1

[14] = tested on: Saccharomyces cerevisiae BY4741 SeMeCo community; assay: z-score of subpopulation abundance vs DMSO median, subpopulation auxotrophic for HLUM; higher = larger share of this subpopulation than in DMSO controls; settings: 10 µM; 24 h; SM minimal medium; subpopulation (auxotrophy): HLUM
Outline: as §1

[15] = tested on: Saccharomyces cerevisiae BY4741 SeMeCo community; assay: mean cell size (pixel area) (pixels); higher = larger cells; settings: 10 µM; 24 h; SM minimal medium
Outline: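 A Saccharomyces cerevisiae BY4741 community carrying four plasmids, each with a fluorescent marker and each complementing one auxotrophy, was exposed for 24 h to drug at a final 10 µM in SM medium in acoustically predosed 384-well plates. The overnight preculture (OD600 = 1.0) was diluted to OD600 = 0.3 before 70 µl was added per well. Cells were then fixed with paraformaldehyde, imaged by automated confocal microscopy and analysed in Harmony to derive mean cell pixel area per well, averaged over 3 replicates. Same SeMeCo high-content imaging drug screen: Selleck FDA-approved drugs at 10 µM, 24 h in SM medium, 384-well plates, 3 replicates.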

[16] = tested on: Saccharomyces cerevisiae BY4741 SeMeCo community; assay: z-score of prototroph abundance vs DMSO median; higher = larger share of this subpopulation than in DMSO controls; settings: 10 µM; 24 h; SM minimal medium; subpopulation (auxotrophy): Prototroph
Outline: as §1

[17] = tested on: Saccharomyces cerevisiae BY4741 SeMeCo community; assay: z-score of subpopulation abundance vs DMSO median, subpopulation auxotrophic for LUM; higher = larger share of this subpopulation than in DMSO controls; settings: 10 µM; 24 h; SM minimal medium; subpopulation (auxotrophy): LUM
Outline: as §1

| Compound | z-score of subpopulation abundance [1] | z-score of subpopulation abundance [2] | z-score of subpopulation abundance [3] | z-score of subpopulation abundance [4] | z-score of subpopulation abundance [5] | z-score of subpopulation abundance [6] | z-score of subpopulation abundance [7] | z-score of subpopulation abundance [8] | z-score of subpopulation abundance [9] | z-score of subpopulation abundance [10] | z-score of subpopulation abundance [11] | z-score of subpopulation abundance [12] | z-score of subpopulation abundance [13] | z-score of subpopulation abundance [14] | mean cell size [15] | z-score of prototroph abundance [16] | z-score of subpopulation abundance [17] |
| --- | --- | --- | --- | --- | --- | --- | --- | --- | --- | --- | --- | --- | --- | --- | --- | --- | --- |
| Clc1ccc(COC(Cn2ccnc2)c2ccc(Cl)cc2Cl)cc1 (stereo not drawn) [Econazole nitrate] | -2.24 | -3.48 | 3.05 | 15.7 | 1.14 | -1.64 | 2.52 | 12.4 | 10.3 | 5.56 | 6.46 | 10.7 | 6.6 | 9.87 | – | – | – |
| CCC(=O)c1c(O)cc(O)cc1O [Flopropione] | 0.69 | -0.09 | -0.13 | 0.18 | -0.57 | – | 0.19 | 1.06 | 0.25 | -0.4 | -0.08 | 0.03 | -0.23 | – | 12.5 ± 0.18 | 0.7 | -0.46 |
| CC[C@H](C)C[C@H](C)CCCCCCCCC(=O)N[C@H]1C[C@@H](O)[C@@H](NCCN)NC(=O)[C@@H]2[C@@H](O)CCN2C(=O)[C@H]([C@H](O)CCN)NC(=O)[C@H]([C@H](O)[C@@H](O)c2ccc(O)cc2)NC(=O)[C@@H]2C[C@@H](O)CN2C(=O)[C@H]([C@@H](C)O)NC1=O [Caspofungin Acetate] | -8.37 | 5.93 | -3.79 | – | -0.13 | – | -0.2 | 8.05 | -2.51 | 51.3 | 13.9 | 45.5 | 10.8 | – | 12.17 ± 0.068 | – | 5.81 |
| CC1(C)CC[C@]2(C(=O)O)CC[C@]3(C)C(=CC[C@@H]4[C@@]5(C)CC[C@H](O)C(C)(C)[C@@H]5CC[C@]43C)[C@@H]2C1 [Oleanolic Acid] | 0.25 | -0.03 | -0.6 | -0.07 | -0.16 | 0.88 | – | 0.23 | 0.1 | 0.59 | 0.15 | 0.33 | 0.93 | – | – | -0.29 | 0.78 |
| Clc1ccc(CCC(Cn2ccnc2)Sc2c(Cl)cccc2Cl)cc1 (stereo not drawn) [Butoconazole] | -8.6 | 2.88 | – | 36.2 | -0.9 | -2.25 | 1.61 | 7.63 | – | 31.6 | 9.84 | 27.1 | 5.14 | 32.1 | – | -10 | – |
| CCOc1ccc2ccccc2c1C(=O)N[C@@H]1C(=O)N2[C@@H]1SC(C)(C)[C@@H]2C(=O)O [Nafcillin Sodium] | -0.26 | 0.95 | -0.63 | -0.47 | 0.04 | 0.39 | 0.22 | – | -0.68 | -0.51 | -0.19 | -0.71 | 0 | -0.09 | – | 0.32 | – |
| CO/N=C(\C(=O)N[C@@H]1C(=O)N2C(C(=O)[O-])=C(C[n+]3cccc4c3CCC4)CS[C@H]12)c1csc(N)n1 [Cefpirome sulfate] | 0.51 | 1.19 | -0.71 | 0.64 | -0.12 | 0.27 | 0.31 | – | 0.21 | -0.18 | -0.14 | -0.14 | 0 | 0.23 | – | -0.2 | 0.18 |

Reference: the supplement of paper PMC8975748
